Active and inactive are the calls of the source. Rule for the calls: active = hit-call score of the fitted dose curve at least 0.9, where 1 is the maximum; inactive = score below 0.9.
Columns and labels:
Details in all cases: mRNA level, 48 h; actives raise or lower the signal
[1] = read-out: Forkhead box O3 (FOXO3), FOXO3 (gene 2309); assay: LTEA_HepaRG_FOXO3: Life Technologies and Expression Analysis (LTEA) Assay for Forkhead box O3 (FOXO3) using HepaRG (AID 2283459)
Outline: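 Differentiated human HepaRG cells, 48 h post-plating, exposed in duplicate for 48 h in serum-free induction medium; 8-point half-log series from 100 uM in 0.5% DMSO. FOXO3 mRNA by TaqMan qRT-PCR, normalized to ACTB/GAPDH/POLR2A; bidirectional fit versus DMSO.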

[2] = read-out: ABC Transporter (ABCB1), ABCB1 (gene 5243); assay: LTEA_HepaRG_ABCB1: Life Technologies and Expression Analysis (LTEA) Assay for ABC Transporter (ABCB1) using HepaRG (AID 2283460)
Outline: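 HepaRG cells exposed in duplicate for 48 h in serum-free induction medium to eight half-log concentrations up to 100 uM in 0.5% DMSO. ABCB1 mRNA quantified by qRT-PCR, normalised to ACTB, GAPDH and POLR2A; fitted bidirectionally versus DMSO.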

[3] = read-out: growth arrest and DNA damage 45 (GADD45B), GADD45B (gene 4616); assay: LTEA_HepaRG_GADD45B: Life Technologies and Expression Analysis (LTEA) Assay for growth arrest and DNA damage 45 (GADD45B) using HepaRG (AID 2283461)
Outline: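 qRT-PCR read-out (Fluidigm TaqMan, housekeeping-normalized) of mRNA change in human HepaRG cells after 48 h chemical exposure; 8-point curve, top 100 uM, half-log steps, 0.5% DMSO vehicle; gain or loss fitted relative to DMSO baseline.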

[4] = read-out: ABC Transporter (ABCC3), ABCC3 (gene 8714); assay: LTEA_HepaRG_ABCC3: Life Technologies and Expression Analysis (LTEA) Assay for ABC Transporter (ABCC3) using HepaRG (AID 2283462)
Outline: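 qRT-PCR read-out of ABCC3 transcript, normalized to three housekeeping genes (ACTB, GAPDH, POLR2A), after 48 h chemical exposure of human HepaRG cells. Eight half-log concentrations, highest 100 uM, in 0.5% DMSO; gain or loss fitted relative to DMSO baseline.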

[5] = read-out: ABC Transporter (ABCB11), ABCB11 (gene 8647); assay: LTEA_HepaRG_ABCB11: Life Technologies and Expression Analysis (LTEA) Assay for ABC Transporter (ABCB11) using HepaRG (AID 2283463)
Outline: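 Differentiated human HepaRG cells in serum-free induction medium, dosed in duplicate for 48 h. Eight-point half-log series from 100 uM in 0.5% DMSO; ABCB11 mRNA by qRT-PCR, normalized to ACTB, GAPDH, POLR2A, fitted bidirectionally versus DMSO.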

[6] = read-out: ABC Transporter (ABCC2), ABCC2 (gene 1244); assay: LTEA_HepaRG_ABCC2: Life Technologies and Expression Analysis (LTEA) Assay for ABC Transporter (ABCC2) using HepaRG (AID 2283464)
Outline: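 qRT-PCR (TaqMan, Fluidigm array) read-out of ABCC2 mRNA, normalized to three housekeeping genes. Differentiated HepaRG cells were treated 48 h in serum-free induction medium with 8-point half-log series from 100 uM in 0.5% DMSO; curves fitted bidirectionally relative to DMSO.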

[7] = read-out: ATP-citrate lyase (ACLY), ACLY (gene 47); assay: LTEA_HepaRG_ACLY: Life Technologies and Expression Analysis (LTEA) Assay for ATP-citrate lyase (ACLY) using HepaRG (AID 2283466)
Outline: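 Differentiated HepaRG cells exposed 48 h in serum-free induction medium to eight half-log concentrations up to 100 uM in 0.5% DMSO, duplicates. Transcript measured by Fluidigm TaqMan qRT-PCR, normalized to ACTB, GAPDH, POLR2A; bidirectional fit versus DMSO.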

[8] = read-out: Peroxisomal acyl-coenzyme A oxidase 1 (ACOX1) gene, ACOX1 (gene 51); assay: LTEA_HepaRG_ACOX1: Life Technologies and Expression Analysis (LTEA) Assay for Peroxisomal acyl-coenzyme A oxidase 1 (ACOX1) gene using HepaRG (AID 2283467)
Outline: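 HepaRG cells, plated 48 h then switched to serum-free induction medium, were exposed in duplicate for 48 h to 8-point half-log concentrations up to 100 uM in 0.5% DMSO. ACOX1 mRNA was measured by qRT-PCR, normalized to ACTB/GAPDH/POLR2A, and fitted bidirectionally versus DMSO.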

[9] = read-out: Alkaline Phosphatase, Placental (ALPP) gene, ALPP (gene 250); assay: LTEA_HepaRG_ALPP: Life Technologies and Expression Analysis (LTEA) Assay for Alkaline Phosphatase, Placental (ALPP) gene using HepaRG (AID 2283468)
Outline: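 qRT-PCR readout of ALPP mRNA (Fluidigm TaqMan), normalized to ACTB/GAPDH/POLR2A, after 48 h chemical exposure of HepaRG cells; 8-point half-log series, top 100 uM, 0.5% DMSO vehicle. Bidirectional curve fit versus DMSO baseline.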

[10] = read-out: Bcl-2 (BAD) gene, BAD (gene 572); assay: LTEA_HepaRG_BAD: Life Technologies and Expression Analysis (LTEA) Assay for Bcl-2 (BAD) gene using HepaRG (AID 2283469)
Outline: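 Differentiated HepaRG cells were exposed in duplicate in 0.5% DMSO for 48 h to eight-point half-log concentrations up to 100 uM. BAD mRNA was measured by Fluidigm TaqMan qRT-PCR, normalized to ACTB, GAPDH and POLR2A, and fitted bidirectionally against DMSO.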

[11] = read-out: Bcl-2 (BAX) gene, BAX (gene 581); assay: LTEA_HepaRG_BAX: Life Technologies and Expression Analysis (LTEA) Assay for Bcl-2 (BAX) gene using HepaRG (AID 2283470)
Outline: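 Concentration-response endpoint fitted in both directions relative to 0.5% DMSO vehicle. Human HepaRG cultures receive test chemicals for 48 h at up to 100 uM; BAX mRNA is quantified by qRT-PCR against housekeeping genes.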

[12] = read-out: adenosine kinase (ADK) gene, ADK (gene 132); assay: LTEA_HepaRG_ADK: Life Technologies and Expression Analysis (LTEA) Assay for adenosine kinase (ADK) gene using HepaRG (AID 2283471)
Outline: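 Following 48 h exposure of HepaRG cells in 0.5% DMSO (top concentration 100 uM, duplicate wells), ADK mRNA induction or suppression was measured by qRT-PCR, normalised to ACTB/GAPDH/POLR2A, and fitted bidirectionally relative to vehicle.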

[13] = read-out: Alpha-fetoprotein (AFP) gene, AFP (gene 174); assay: LTEA_HepaRG_AFP: Life Technologies and Expression Analysis (LTEA) Assay for Alpha-fetoprotein (AFP) gene using HepaRG (AID 2283472)
Outline: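 After a 48 h plating period, cells are moved to serum-free induction medium and dosed in duplicate (100 uM maximum, half-log dilutions, 0.5% DMSO) for another 48 h. Total RNA goes to TaqMan qRT-PCR; AFP signal is housekeeping-normalized.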

BCL2L11 (gene 10018) = assay: LTEA_HepaRG_BCL2L11: Life Technologies and Expression Analysis (LTEA) Assay for Bcl-2 (BCL2L11) gene using HepaRG (AID 2283473)
Outline: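 HepaRG, 48 h exposure, 8-pt half-log series from 100 uM in 0.5% DMSO, duplicates; qRT-PCR (Fluidigm TaqMan) for BCL2L11, housekeeping-normalized; bidirectional curve fit relative to DMSO baseline.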

[14] = read-out: Apolipoprotein A-V (APOA5) gene, APOA5 (gene 116519); assay: LTEA_HepaRG_APOA5: Life Technologies and Expression Analysis (LTEA) Assay for Apolipoprotein A-V (APOA5) gene using HepaRG (AID 2283474)
Outline: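 HepaRG, 48 h chemical exposure in serum-free induction medium, 8-pt half-log series (top 100 uM), 0.5% DMSO vehicle, duplicates. Readout: APOA5 mRNA by qRT-PCR, housekeeping-normalized; bidirectional fit vs DMSO baseline.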

[15] = read-out: Apoptosis regulator Bcl-2 (Homo sapiens) (UniProt P10415); assay: LTEA_HepaRG_BCL2: Life Technologies and Expression Analysis (LTEA) Assay for Bcl-2 gene using HepaRG (AID 2283475)
Outline: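 Expression change of BCL2 mRNA in HepaRG after 48 h dosing, quantified by TaqMan qRT-PCR against three endogenous controls. Concentration-response used eight points up to 100 uM, vehicle 0.5% DMSO.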

[16] = read-out: Bcl-2 (BID) gene, BID (gene 637); assay: LTEA_HepaRG_BID: Life Technologies and Expression Analysis (LTEA) Assay for Bcl-2 (BID) gene using HepaRG (AID 2283476)
Outline: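 Gain or loss of BID expression is fitted relative to 0.5% DMSO vehicle. Human HepaRG liver cells received a 48 h chemical exposure over an eight-point concentration range.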

Caspase-3 (Homo sapiens) = Caspase-3 (Homo sapiens) (UniProt P42574); assay: LTEA_HepaRG_CASP3: Life Technologies and Expression Analysis (LTEA) Assay for cysteine-aspartic acid protease (CASP3) using HepaRG (AID 2283477)
Outline: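 HepaRG, 48 h exposure, 8 conc. (top 100 uM, half-log steps, duplicate), 0.5% DMSO vehicle; qRT-PCR of CASP3 transcript, housekeeping-normalised (ACTB/GAPDH/POLR2A); bidirectional curve fit vs DMSO baseline.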

[17] = read-out: Cytochrome P450 (CYP24A1), CYP24A1 (gene 1591); assay: LTEA_HepaRG_CYP24A1: Life Technologies and Expression Analysis (LTEA) Assay for Cytochrome P450 (CYP24A1) using HepaRG (AID 2283478)
Outline: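 qRT-PCR read-out: CYP24A1 transcript levels normalized to three housekeeping genes, bidirectional curve fits against 0.5% DMSO baseline. Human HepaRG cells treated 48 h with chemicals at eight concentrations from 100 uM in half-log steps.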

Measured: AC50

Sequence of Caspase-3 (Homo sapiens) (P42574 whole entry, looked up): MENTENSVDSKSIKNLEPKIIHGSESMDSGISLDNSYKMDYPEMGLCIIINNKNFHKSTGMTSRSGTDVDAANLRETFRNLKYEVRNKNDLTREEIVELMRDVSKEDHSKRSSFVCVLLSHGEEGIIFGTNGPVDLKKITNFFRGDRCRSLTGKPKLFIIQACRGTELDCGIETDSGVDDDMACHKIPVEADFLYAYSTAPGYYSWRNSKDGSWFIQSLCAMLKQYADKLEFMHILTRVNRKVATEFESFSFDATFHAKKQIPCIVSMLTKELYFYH
Sequence of Apoptosis regulator Bcl-2 (Homo sapiens) (P10415 whole entry, looked up): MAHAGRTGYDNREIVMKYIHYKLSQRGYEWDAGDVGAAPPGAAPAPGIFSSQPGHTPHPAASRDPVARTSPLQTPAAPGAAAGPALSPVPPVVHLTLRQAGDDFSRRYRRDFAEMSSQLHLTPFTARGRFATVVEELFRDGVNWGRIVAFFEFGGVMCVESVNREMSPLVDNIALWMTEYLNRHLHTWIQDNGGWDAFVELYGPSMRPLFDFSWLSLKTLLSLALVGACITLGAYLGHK

COc1cccc(-c2ccc(/C=C\CN3CCCCCC3)cc2Cl)c1
active: [3] 76.2 µM | [4] 75.9 µM | [5] 69.3 µM | [6] 75.4 µM | [8] 45.2 µM | [9] 45.2 µM | [11] 74.5 µM | [14] 71.7 µM | [15] 67.4 µM
inactive: all other assays above

CC[C@H]1CC[C@H](NCc2cc3c(cc2OC)[C@H]2C[C@H]2C(=O)N3C)[C@H](c2ccccc2)N1
active: [6] 50 µM | [9] 75.7 µM | [13] 50 µM | BCL2L11 (gene 10018) 31.7 µM
inactive: all other assays above

COCCOc1cc2cc(C(=O)NC3CCN(C(C)C)CC3)n(CC(=O)Nc3ccc(Cl)cn3)c2cn1
active: [1] 11.6 µM | [2] 20.6 µM | [4] 45 µM | [5] 59.5 µM | [6] 37.2 µM | [8] 39.4 µM | [13] 65 µM | BCL2L11 (gene 10018) 15.2 µM | [14] 45 µM
not listed: Caspase-3 (Homo sapiens)
inactive: all other assays above

CCCCCCCCCCCCCCCO
not listed: [11]
inactive: all other assays above

Source: PubChem BioAssay (EPA / NIEHS)
